Screening results as filed in PubChem BioAssay.
Only some compounds are listed: those with a hit (about 9.2% of all), similar ones and a draw of the others.
NPC1 promoter act: NPC1 promoter activation. 2.4% of 320,000 active. AID 485313. Potency, µM (highest dose often 9.22 µM), inactives show top-dose activation, most hits filed as activators. Huh7 NPC1 promoter luciferase reporter, 24 h; note: % of control where 0% means no effect; nearly all actives have a fitted effect of over 60% in size
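Stably transfected Huh7 (NPC1 promoter→luciferase), 1500 cells/well in Opti-MEM + 10% FBS, 2 h settle, then compound 24 h at 37 °C. Luminescence after 10 min with Amplite reagent.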
ELG1 genotoxic: genotoxicity induction in ELG1-luciferase HEK293T cells; 1.3% of 330,000 active; HEK293T ELG1-luciferase reporter, luminescence, 16 h; AID 504466; Potency, µM (highest dose often 46 µM), for the others: at the highest dose activity change, positive = activation, actives largely listed as activators; note: % of control where 0% means no effect; nearly all actives have a fitted effect of over 60% in size
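Screening used a luciferase reporter fused to human ELG1 in HEK293T cells. Luminescence was read on a CCD plate imager after 16 hr exposure and 30 min ONE-Glo incubation.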
FLuc modulator: inhibits or activates purified firefly luciferase, miR-21 counter-screen; 6.9% of 360,000 active; Potency, µM (doses to about 57.5 µM), for the others: top-dose activity change, negative = inhibition, hits mostly inhibitors; P08659; purified FLuc, Km substrates, luminescence inhibition;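 note: plate controls were vehicle for no effect and reference inhibitor for full effect; nearly all actives have a fitted effect of over 55% in size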
Target sequence (P08659 whole entry, looked up): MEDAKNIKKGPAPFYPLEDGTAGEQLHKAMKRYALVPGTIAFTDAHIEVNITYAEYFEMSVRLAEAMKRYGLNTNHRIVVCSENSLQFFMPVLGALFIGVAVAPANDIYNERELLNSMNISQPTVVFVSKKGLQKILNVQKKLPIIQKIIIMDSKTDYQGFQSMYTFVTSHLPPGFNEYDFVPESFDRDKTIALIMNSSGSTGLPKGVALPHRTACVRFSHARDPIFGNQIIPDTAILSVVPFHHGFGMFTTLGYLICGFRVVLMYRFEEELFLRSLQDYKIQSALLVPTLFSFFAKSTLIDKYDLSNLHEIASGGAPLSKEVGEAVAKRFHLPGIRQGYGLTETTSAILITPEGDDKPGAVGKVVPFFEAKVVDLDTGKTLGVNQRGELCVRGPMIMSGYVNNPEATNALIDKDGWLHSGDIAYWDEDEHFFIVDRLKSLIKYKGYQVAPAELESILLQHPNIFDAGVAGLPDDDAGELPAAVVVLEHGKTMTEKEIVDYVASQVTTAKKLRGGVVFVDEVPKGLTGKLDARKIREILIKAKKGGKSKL
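Purified P. pyralis luciferase (10nM final) with 10uM D-luciferin and 10uM ATP (Km levels) in 50mM Tris acetate pH 7.5, 10mM Mg acetate, 0.01% Tween-20, 0.05% BSA; qHTS 6-point titration, ~60 µM downward; luminescence read.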
SMN2 splice enh: enhancers of SMN2 splice variant expression; AID 1458; HEK293 SMN2-luciferase splicing reporter, luminescence, 30-36 h; 2.8% of 210,000 active; Potency, µM (highest dose often 46.1 µM), for the others: at the top dose activity change, positive = activation, actives largely listed as activators; note: % of control where 0% means no effect; nearly all actives have a fitted effect of over 55% in size
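qHTS luciferase splicing reporter: luminescence rises when SMN2 exon 7 is included in transfected HEK293 cells. Compound exposure lasted 30-36 h at 37C, with 4.5 mM final sodium butyrate as control, followed by a ONE-Glo read.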
Rab9 prom act: activators of Rab9 promoter | AID 485297 | Potency, µM (top dose mostly 9.22 µM), inactives show top-dose activation, negative = inhibition, actives largely listed as activators | Huh7 Rab9 promoter-luciferase reporter, luminescence, 24 h | 2.8% of 320,000 active; note: % of control where 0% means no effect; nearly all actives have a fitted effect of over 60% in size
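Quantitative HTS format; Huh7 Rab9-luciferase reporter cells (1500/well) receive compound 2 h post-plating, incubate 24 h at 37 °C, then get luciferase reagent for 10 min before luminescence reading.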
ELG1 DNA repair: inhibitors of ELG1-dependent DNA repair in HEK293T cells | HEK293T ELG1-luciferase reporter, luminescence, 16 h; DNA damage induced by 5-fluorouridine | Potency, µM (doses to about 46.1 µM), inactives show at the highest dose activity change, negative = inhibition, hits mostly inhibitors | 2.3% of 330,000 active | AID 504467; note: % is set by controls: 0 for no effect and ±100 for the full control effect; nearly all actives have a fitted effect of over 55% in size
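Quantitative HTS, concentration-response format. 2,000 cells/well co-treated with 5-fluorouridine and compound, 16 hr in 5% CO2 at 37 °C; ONE-Glo luminescence read after 30 min.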
* marks the source's active call; other numbers are inactive results; ? = inconclusive; . = no result shown; [ ] = dose if it differs, or a comment. Calls come from the whole dose curve; as a rule, active = well fitted curve in the direction sought with a large enough effect; inconclusive = small, poorly fitted or top-dose-only effect, or another doubt; inactive = no such curve, though single readings can be large; an effect the other way counts as inactive or inconclusive. Potency is the fitted concentration of half-maximal effect.

SMILES	NPC1 promoter act	ELG1 genotoxic	FLuc modulator	SMN2 splice enh	Rab9 prom act	ELG1 DNA repair
O=C1/C(=C\Nc2ccc(OC(F)(F)F)cc2)CCN1c1ncccn1	?	9.2µM*	?	17%	2.5µM*	?
CCOc1cc(C(=S)N2CCCCC2)ccc1OCC(=O)NCc1ccccc1	1%	1%	17µM*	-26%	-6%	-1%
COc1ccccc1N1CCN(CC(=O)Nc2ccc(-n3cnnn3)cc2)CC1	0%	23%	5%	-20%	-6%	-10%
O=C1c2ccccc2C(=O)N1CCSC(=S)N1CCOCC1	?	?	12µM*	?	?	?
COc1ccc2c(c1)O[C@@H](c1cccc(C(F)(F)F)c1)[C@H](OC(=O)NS(=O)(=O)c1ccc(C)cc1)C2=O	.	.	.	-1%	.	.
O=C(COC(=O)C1=COCCO1)NC(=O)c1ccc(OC(F)F)cc1	0%	1%	-2%	9%	14%	0%
CCOC(=O)c1c(C)[nH]c(C)c1C(=O)COC(=O)c1cc(OC)c(OC)cc1OC	-3%	-3%	-4%	3%	1%	?
CCOc1cc(C2Nc3cccc4cccc(c34)N2)ccc1O	19%	-1%	13µM*	1%	18%	-19%
Cc1ccc(Cc2cnc(NC(=O)c3ccco3)s2)cc1	0.63µM*	1.8µM*	0.85µM*	13µM*	0.63µM*	?
CCc1ccc(Nc2nnc(SCC(=O)Nc3cccnc3Cl)s2)cc1	-3%	6%	1.3µM*	.	4%	-21%
Cc1ccc(C)c(N2CCN(C(=O)Cn3cnc4nc5c(cc4c3=O)CCCC5)CC2)c1	.	.	-14%	.	.	.
COC(=O)c1ccc(-c2nc(-c3cccs3)no2)cc1	0.32µM*	0.37µM*	0.15µM*	10%	?	?
Cc1ccc(-c2csc(NC(=O)c3ccc(-c4ccccc4)cc3)n2)o1	17%	18µM*	4.3µM*	-45%	-8%	-2%
CCOC(=O)c1cnc2c(ccc3ccccc32)c1N	1.6µM*	8.2µM*	?	.	1.1µM*	?
Fc1cc(Br)ccc1NC(=S)Nc1ccccc1	?	9%	19µM*	18µM*	?	?
O=C(O)c1cc2cc(OCc3ccccc3)ccc2[nH]1	5%	12%	19µM*	-2%	10%	-2%
Cc1ccc2c(c1)-c1nc(-c3ccccc3)cc(-c3ccccc3)c1CO2	.	.	-1%	-9%	.	.
Oc1cccc(-c2nc3c4c(ncn3n2)-c2ccccc2CC42CCCC2)c1	-4%	-13%	2%	-25%	2%	8.2µM*
Cc1cc(Nc2ccc(Cl)cc2)nc(NCc2ccccc2)n1	2%	-2%	-20%	-25%	3%	-1%
O=C(Nc1ccc(NC(=S)NC(=O)c2ccccc2F)cc1)c1cccs1	-2%	-12%	-5%	17%	1%	?
Cc1ccc(S(=O)(=O)N2CCCC(C(=O)N3CCN(c4ccccc4)CC3)C2)cc1 (stereo unspecified)	5%	-8%	-1%	.	-7%	21µM*
CN(C)C(=O)N1CCC(C(=O)N2CCCC(C(=O)c3ccc(C(C)(C)C)cc3)C2)CC1 (stereo unspecified)	0%	-7%	-18%	.	2%	15µM*
O=C1c2ccccc2-c2cc([N+](=O)[O-])c([N+](=O)[O-])cc21	.	.	.	-18%[9.22 µM]	.	.
O=C(NC(=S)N1CCOCC1)c1cn(-c2ccccc2)nc1-c1ccccc1	0%	-8%	17µM*	.	1%	18µM*
Cc1csc(N/N=C/c2ccccc2F)n1	12%	?	6µM*	.	3%	?
SMILES	NPC1 promoter act	ELG1 genotoxic	FLuc modulator	SMN2 splice enh	Rab9 prom act	ELG1 DNA repair
O=C(O)c1cc(-n2c(/C=C\c3ccc(F)cc3)nc3ccccc3c2=O)ccc1Cl	.	.	24µM*	.	.	.
CN(Cc1ccsc1)C(=O)CCc1nnc(Cc2c[nH]c3ccccc23)o1	-2%	3%	-13%	.	-2%	11%
C=CCNC(=O)c1ccccc1NC(=O)C1CCN(S(=O)(=O)c2ccc(SC)cc2)CC1	0%	-6%	2%	.	3%	-6%
O=C(CCn1c(=O)c2ccccc2n(Cc2ccc(F)cc2Cl)c1=O)NCc1ccc2c(c1)OCO2	.	.	0%	2%	.	.
C/C(=N\OC(=O)NC1CCCCC1)c1sc(-c2ccccc2)nc1C	9%	0%	?	-55%	-7%	?
CCOC(=O)c1c(C)[nH]c(C(=O)CSc2nnc(CC(C)c3ccccc3)o2)c1C (stereo unspecified)	-4%	-2%	2%	-30%	-13%	0%
COc1ccc(CCNC(=O)Cn2c(=O)n(-c3ccc(C)c(C)c3)c(=O)c3c(C)c(C)sc32)cc1OC	.	.	-2%	-4%	.	.
Cc1nc2ccc(NC(=O)COc3ccccc3)cc2s1	3%	16%	?	10%	18%	?
COc1ccc(CCNS(=O)(=O)c2cc3c4c(c2)CCN4C(=O)CC3)cc1	1%	27%	7%	.	1%	15%
COc1cccc(/C=C/C(=O)c2ccc(NC3=NCCCS3)cc2)c1	-3%	?	11µM*	-26%	1%	?
O=C(/C=C/c1ccccc1[N+](=O)[O-])OCC(=O)c1ccccc1	0%	8%	24µM*	7%	1%	17%
O=C(Cn1c(=O)sc2ccccc21)NCc1ccccn1	22%	18µM*	?	11µM*	23%	?
COc1ccccc1NC(=O)n1ncc2c(C)cccc21	.	.	-7%	.	.	.
CC(C)(C)NS(=O)(=O)c1ccc(NC(=O)c2cc(-c3ccccc3)nc3ccccc23)cc1	-4%	-11%	-6%	5%	0%	23µM*
CC(OC(=O)c1cc2c(s1)CCCCC2)C(=O)NC(N)=O (stereo unspecified)	3%	-5%	24µM*	0%	2%	?
COC(=O)c1sccc1NC(=O)Nc1ccc(Cl)c(Cl)c1	-2%	18%	?	13µM*	-3%	?
Cc1nn2c([nH]c(=O)c3ccccc32)c1C=O	-11%	0%	2%	1%	3%	-13%
CCc1ccc(Nc2nnc(SCC(=O)c3c(N)n(C4CC4)c(=O)[nH]c3=O)s2)cc1	25%	11%	0.6µM*	.	27%	?
Cc1cc([N+](=O)[O-])ccc1NC(=O)c1cc2ccccc2o1	?	-4%	?	.	2.5µM*	?
CCOc1ccc(NC(=O)c2cccs2)c([N+](=O)[O-])c1	?	?	?	7.1µM*	1.6µM*	?
COc1ccc(NC(=O)C(C)N2c3cccc4cccc(c34)S2(=O)=O)cc1 (stereo unspecified)	-5%	1%	4%	-50%	-4%	?
CCN(CCNC(=O)C1CCN(Cc2nc(-c3ccc(Cl)cc3)oc2C)CC1)c1ccccc1	1%	-2%	-4%	-22%	-3%	16µM*
O=C1CCCC/C1=C/Nc1cccc(C(F)(F)F)c1	-3%	19%	?	-6%	4%[1.84 µM]	?
